Our source for the composite z-score, composite Z-score and z-score values is PubChem BioAssay.

For experiment [1], the target named is Albumin (Bos taurus) (UniProt P02769). As to the kind of experiment: compounds binding labelled BSA control protein – biochemical, small-molecule microarray, Alexa647 label, 635/667 nm fluorescence, artefact control for SMM control protein annotation, profiling panel (AID 1118).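 Further: score merges 667 nm emission intensity and signal-to-noise per printed compound spot.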 Particulars: BSA-A647 binding, fluorescence 635 nm, higher = more signal.
The nature of experiment [2]: probe aXIP binding to arrayed compounds – biochemical, NeuroSMM set, 635/667 nm fluorescence, primary screen (AID 1119).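 Further: probe is the protein aXip251-270 applied at 1 µg/mL to compound-printed slides; binding of probe to printed compounds measured as 667 nm fluorescence plus signal to noise.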 Particulars: small-molecule microarray, higher = more signal, called active from +8 up or from −8 down.
A short description of experiment [3]: probe aNOTCH3 binding on compound microarray – biochemical, small-molecule microarray, 635/667 nm fluorescence, primary screen (AID 1120).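 Further: probe is a biotin-tagged antibody raised against NOTCH3 rather than NOTCH3 protein; score merges spot fluorescence near 667 nm with spot signal to noise.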 The following applies: higher = more signal.
Experiment [4] can be described thus: probe aNOTCH2 binding on compound microarray – biochemical, small-molecule microarray, 635/667 nm fluorescence, primary screen (AID 1121).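 Further: score merges feature fluorescence read at 667 nm with its signal to noise.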 The following applies: higher = more signal.
In experiment [5] the target is Carbonic anhydrase 2 (Homo sapiens) (UniProt P00918). As to the kind of experiment: compounds binding carbonic anhydrase 2 – biochemical, small-molecule microarray, Alexa647-labelled CAII, profiling panel (AID 1122). Particulars: CAII-A647 binding fluorescence, higher = more signal.
Experiment [6] in a line: COS7 lysate on small-molecule microarray, probe aHis, 635 nm (AID 1123).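 Further: z-score combines 667nm fluorescence intensity with signal-to-noise per printed compound spot.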 Particulars: COS7 cell lysate, fluorescence, higher = more signal.
A short description of experiment [7]: probe aLAP1 signal on lysate-treated microarray – cell lysate, small-molecule microarray, COS7 lysate, primary screen (AID 1124).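 Further: lysate comes from COS7 cells expressing LAP1 and is applied at 0.3 µg/mL; score merges spot fluorescence near 667 nm with signal-to-noise over triplicate slides.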 The following applies: probe aLAP1, fluorescence, higher = more signal.
The test system of experiment [8] is Sam68 (KHDRBS1). As to the kind of experiment: compounds binding KHDRBS1 protein – biochemical, small-molecule microarray, 635 nm fluorescence, primary screen (AID 1125).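 Further: score merges 667 nm channel intensity with signal to noise over triplicate slides.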 The following applies: higher = more signal.
Experiment [9] relates to Chordin-like protein 2 (CHRDL2). As to the kind of experiment: compounds binding chordin-like 2 – biochemical, small-molecule microarray, 635 nm fluorescence, primary screen (AID 1126).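 Further: printed compound slides probed with Chrdl2 protein at 4 µg/mL for 1 h at 4 C; score merges 667 nm emission intensity with signal to noise over three replicate slides.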 The following applies: fluorescence 635 nm, higher = more signal.
The target of experiment [10] is Concanavalin-A (Canavalia ensiformis) (UniProt P02866). As to the kind of experiment: compounds binding concanavalin A lectin – biochemical, small-molecule microarray, Alexa647 label, 635 nm, artefact control for SMM control protein annotation, primary screen (AID 1127).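 Further: z combines 667 nm emission intensity with signal-to-noise across three replicate slides.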 The following applies: ConA-A647 binding fluorescence, higher = more signal.
A short description of experiment [11]: compounds binding Alexa647 anti-His antibody – biochemical, small-molecule microarray, 635 nm fluorescence, artefact control for SMM control protein annotation, primary screen (AID 1128).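 Further: score merges feature fluorescence with signal-to-noise for each printed compound spot.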 Particulars: higher = more signal.
Experiment [12] relates to Human papillomavirus type 1a E7 protein (residues 1-88). As to the kind of experiment: HPV1a E7 small-molecule binders, primary screen, biochemical, small-molecule microarray, residues 1-88, 635 nm (AID 1129). Particulars: small-molecule microarray binding, fluorescence 635 nm; higher = more signal.
Experiment [13] has as its target Focal adhesion kinase 1 (Homo sapiens) (UniProt Q05397). As to the kind of experiment: PTK2 protein binding on printed compound slides – biochemical, small-molecule microarray, 635/667 nm fluorescence, BSA, DTT, primary screen (AID 1130).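 Further: composite of spot emission at 667 nm and signal to noise over triplicate slides.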 Particulars: 635 nm fluorescence, higher = more signal.
Experiment [14] has as its system Fibrinogen (Alexa647-labelled). As to the kind of experiment: Alexa647-fibrinogen binding to printed small molecules – biochemical, small-molecule microarray, 635/667 nm fluorescence, artefact control for SMM control-protein annotation, profiling panel (AID 1131).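 Further: z-score merges 667 nm fluorescence with per-spot signal-to-noise over triplicate slides.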 The following applies: fibrinogen-A647 binding fluorescence, higher = more signal.
For experiment [15], the target named is Follistatin (Homo sapiens) (UniProt P19883). As to the kind of experiment: FST protein binding to printed compounds – biochemical, small-molecule microarray, 635/667 nm fluorescence, primary screen (AID 1132). The following applies: 635 nm fluorescence, higher = more signal.
The target of experiment [16] is Fibroblast growth factor 2 (Homo sapiens) (UniProt P09038). As to the kind of experiment: basic fibroblast growth factor binding to printed compounds – biochemical, small-molecule microarray, 635/667 nm fluorescence, primary screen (AID 1133). Particulars: FGF2, fluorescence 635/667, higher = more signal.
Experiment [17] in a line: JC-1 mitochondrial potential readout, lung cancer cells – cell-based, A549, JC-1 fluorescence, basal, 24 h, 100 nL, profiling panel (AID 1138).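 Further: A549 lung adenocarcinoma cells under basal conditions with no added stimulus; test concentration not given here.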 The following applies: higher = more signal.
The subject of experiment [18] is Lefty1. As to the kind of experiment: Lefty1 protein binding to printed compounds – biochemical, small-molecule microarray, 635/667 nm fluorescence, primary screen (AID 1139). The following applies: fluorescence 635/667, higher = more signal.
Experiment [19] concerns wheat germ agglutinin (Triticum aestivum), Alexa647-labelled. As to the kind of experiment: Alexa647-WGA lectin binding to printed small molecules – biochemical, small-molecule microarray, 635/667 nm fluorescence, artefact control for SMM control-protein annotation, profiling panel (AID 1140).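 Further: score merges 667 nm feature emission with signal to noise over triplicate slides.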 The following applies: WGA-A647 binding, 635 nm fluorescence, higher = more signal.

The target in experiment [20] is Luciferin 4-monooxygenase (Photinus pyralis) (UniProt P08659). As to the kind of experiment: inhibition of purified Photinus pyralis luciferase – biochemical, luminescence, purified enzyme, 2006 set, primary screen (AID 1141).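 Further: cell-free assay with purified firefly luciferase at 100 ng per well in PBS; test concentration not given here.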 Particulars: purified firefly luciferase, SteadyGlo luminescence, 30 min; higher = more signal, called active from +8 up or from −8 down.

The source made the active and inactive calls.

Chain of Follistatin (Homo sapiens) (P19883 whole entry, looked up): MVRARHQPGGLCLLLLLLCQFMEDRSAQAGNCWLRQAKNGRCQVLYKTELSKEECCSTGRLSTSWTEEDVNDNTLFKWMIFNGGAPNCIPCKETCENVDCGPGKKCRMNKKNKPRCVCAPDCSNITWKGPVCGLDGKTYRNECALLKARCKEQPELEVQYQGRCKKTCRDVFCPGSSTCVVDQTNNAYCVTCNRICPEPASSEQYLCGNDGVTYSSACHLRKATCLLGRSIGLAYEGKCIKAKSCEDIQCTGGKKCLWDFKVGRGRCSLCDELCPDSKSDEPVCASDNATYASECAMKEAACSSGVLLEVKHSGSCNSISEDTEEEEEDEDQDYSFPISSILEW
Chain of Focal adhesion kinase 1 (Homo sapiens) (Q05397 whole entry, looked up): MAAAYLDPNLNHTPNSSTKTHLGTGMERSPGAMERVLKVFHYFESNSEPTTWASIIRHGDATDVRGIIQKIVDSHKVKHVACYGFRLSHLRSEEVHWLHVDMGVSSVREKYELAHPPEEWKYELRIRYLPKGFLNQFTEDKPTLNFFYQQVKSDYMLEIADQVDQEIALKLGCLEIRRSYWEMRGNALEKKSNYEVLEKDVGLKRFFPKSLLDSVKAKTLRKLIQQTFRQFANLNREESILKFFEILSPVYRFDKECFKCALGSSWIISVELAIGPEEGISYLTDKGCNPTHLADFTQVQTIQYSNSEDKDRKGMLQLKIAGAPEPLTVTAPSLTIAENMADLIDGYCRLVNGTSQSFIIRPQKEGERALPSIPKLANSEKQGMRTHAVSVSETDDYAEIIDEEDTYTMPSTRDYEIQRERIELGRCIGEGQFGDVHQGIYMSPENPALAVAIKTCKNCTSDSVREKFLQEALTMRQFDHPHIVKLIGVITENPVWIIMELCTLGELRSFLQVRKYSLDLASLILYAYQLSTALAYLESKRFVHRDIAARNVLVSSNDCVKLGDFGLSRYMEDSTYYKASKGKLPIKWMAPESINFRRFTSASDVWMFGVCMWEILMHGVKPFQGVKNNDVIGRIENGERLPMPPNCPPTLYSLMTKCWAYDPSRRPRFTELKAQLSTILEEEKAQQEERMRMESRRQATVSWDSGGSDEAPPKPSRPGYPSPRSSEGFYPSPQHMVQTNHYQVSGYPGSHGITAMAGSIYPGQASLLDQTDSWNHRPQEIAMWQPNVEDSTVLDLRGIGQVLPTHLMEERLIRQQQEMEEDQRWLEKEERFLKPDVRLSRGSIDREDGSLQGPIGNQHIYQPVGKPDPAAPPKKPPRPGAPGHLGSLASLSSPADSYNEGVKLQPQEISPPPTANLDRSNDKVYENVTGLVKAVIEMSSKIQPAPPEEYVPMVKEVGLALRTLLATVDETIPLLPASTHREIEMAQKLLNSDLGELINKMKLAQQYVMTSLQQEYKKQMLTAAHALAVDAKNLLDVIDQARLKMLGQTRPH
Chain of Fibroblast growth factor 2 (Homo sapiens) (P09038 whole entry, looked up): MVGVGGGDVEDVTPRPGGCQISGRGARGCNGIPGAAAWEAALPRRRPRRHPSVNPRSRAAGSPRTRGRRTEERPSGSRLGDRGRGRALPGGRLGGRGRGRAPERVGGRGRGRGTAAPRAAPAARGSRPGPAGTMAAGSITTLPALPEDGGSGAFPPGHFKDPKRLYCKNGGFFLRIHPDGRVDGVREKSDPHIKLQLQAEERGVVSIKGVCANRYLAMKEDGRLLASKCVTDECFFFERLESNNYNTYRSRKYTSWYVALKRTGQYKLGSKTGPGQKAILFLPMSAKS
Chain of Luciferin 4-monooxygenase (Photinus pyralis) (P08659 whole entry, looked up): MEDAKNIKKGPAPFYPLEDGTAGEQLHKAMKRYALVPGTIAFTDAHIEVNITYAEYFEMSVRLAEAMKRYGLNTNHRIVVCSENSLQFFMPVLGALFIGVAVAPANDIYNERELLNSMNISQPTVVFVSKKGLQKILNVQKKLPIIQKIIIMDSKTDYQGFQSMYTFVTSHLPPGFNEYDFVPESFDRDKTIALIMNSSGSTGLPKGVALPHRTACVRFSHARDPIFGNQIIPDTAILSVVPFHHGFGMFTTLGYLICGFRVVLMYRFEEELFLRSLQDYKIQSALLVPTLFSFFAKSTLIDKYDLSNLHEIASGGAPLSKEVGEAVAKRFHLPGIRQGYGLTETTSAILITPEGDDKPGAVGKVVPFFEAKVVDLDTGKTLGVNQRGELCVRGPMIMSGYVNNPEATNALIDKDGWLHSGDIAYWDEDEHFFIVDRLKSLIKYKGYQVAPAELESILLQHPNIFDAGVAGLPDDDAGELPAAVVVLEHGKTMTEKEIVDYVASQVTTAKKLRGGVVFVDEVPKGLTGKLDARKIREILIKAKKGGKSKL
Chain of Albumin (Bos taurus) (P02769 whole entry, looked up): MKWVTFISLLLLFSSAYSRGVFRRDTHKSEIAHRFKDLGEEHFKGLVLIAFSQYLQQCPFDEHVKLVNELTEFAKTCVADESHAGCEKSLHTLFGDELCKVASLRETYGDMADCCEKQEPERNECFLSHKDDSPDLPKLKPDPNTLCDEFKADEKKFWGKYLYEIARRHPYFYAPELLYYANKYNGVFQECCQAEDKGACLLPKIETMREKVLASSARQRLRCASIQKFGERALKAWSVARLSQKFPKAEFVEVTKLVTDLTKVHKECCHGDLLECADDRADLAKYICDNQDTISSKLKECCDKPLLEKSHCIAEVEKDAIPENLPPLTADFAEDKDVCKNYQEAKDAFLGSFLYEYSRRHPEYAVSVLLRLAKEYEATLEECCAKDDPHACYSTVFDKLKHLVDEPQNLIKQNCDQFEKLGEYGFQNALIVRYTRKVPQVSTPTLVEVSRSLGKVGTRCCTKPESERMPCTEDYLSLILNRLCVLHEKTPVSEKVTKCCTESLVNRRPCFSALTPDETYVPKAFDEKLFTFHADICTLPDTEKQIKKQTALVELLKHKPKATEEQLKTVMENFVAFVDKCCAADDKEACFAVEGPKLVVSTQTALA
Chain of Concanavalin-A (Canavalia ensiformis) (P02866 whole entry, looked up): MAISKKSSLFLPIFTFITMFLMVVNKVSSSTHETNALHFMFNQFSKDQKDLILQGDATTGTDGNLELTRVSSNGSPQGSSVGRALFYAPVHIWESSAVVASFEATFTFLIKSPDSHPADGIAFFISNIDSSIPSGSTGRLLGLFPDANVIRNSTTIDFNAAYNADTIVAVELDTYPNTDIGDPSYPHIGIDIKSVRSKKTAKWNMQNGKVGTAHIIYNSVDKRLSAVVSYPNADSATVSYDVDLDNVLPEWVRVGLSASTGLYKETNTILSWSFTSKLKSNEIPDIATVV

Take `CC[C@@H]1C=C(C(=O)O)[C@H](c2cccc(Cl)c2)N1S(=O)(=O)c1ccc(C)cc1`: the composite z-score in experiment [1] was 0.951; in experiment [3] it was -0.0581; in [4], 0.0274; in experiment [5], 0.824; in experiment [6], 2.46; in experiment [7], 0.501. Further, the composite z-score in experiment [8] was 1.09; in experiment [9] it was -0.682; in experiment [10], 0.471; in experiment [11], 1.47; in [12] it was 1.14; in experiment [13], 0.887. Further, the composite z-score is -0.611 in [14]; -0.126 in experiment [15]; -0.686 in experiment [16]; -0.908 in [18]; 0.226 in [19]. In addition, the composite Z-score in experiment [2] was -0.147 (inactive). Besides, the z-score in experiment [17] was 0.435; in [20] it was 0.556 (inactive).

As to `COC(=O)[C@@]1(Cc2ccc(F)cc2)[C@@H]2C(=CC(=O)[C@H]2CC(=O)C(=O)N2CCCC2)CN1C(=O)c1ccccc1`, the composite z-score in [1] stood at 1.02; in experiment [3], 1.24; in experiment [4], 0.845; in experiment [5] it was 0.65; in experiment [6], 3.14; in experiment [7] it was 0.805. For the same compound, the composite z-score in [8] came out at 1.22; in experiment [9], 0.484; in experiment [10], 0.455; in experiment [11] it was 0.323; in [12], 1.24; in experiment [13] it was 0.348. Moreover, the composite z-score in experiment [14] is 0.998; in experiment [15], 1.26; in [16], 0.674; in experiment [18], 0.903; in experiment [19], 1.23. In addition, in experiment [2], the composite Z-score was -0.131 (inactive). In addition, the z-score is 0.711 in experiment [17] and -8.12 (active) in [20].

With `C=CC[C@H](O)c1ccc(O)c(F)c1`, the composite z-score in experiment [1] is -0.394; in experiment [3], -0.849; in experiment [4], -0.157; in [5], 0.828; in experiment [6] it was -0.268; in experiment [7], -0.0732. Besides, the composite z-score was -1.45 in experiment [8]; -2.24 in experiment [9]; -1.09 in experiment [10]; -0.234 in experiment [11]; -1.35 in experiment [12]; -0.677 in experiment [13]. Also, the composite z-score was -2.61 in experiment [14]; -1.28 in experiment [15]; -0.975 in experiment [16]; -0.618 in experiment [18]; -0.318 in experiment [19]. Moreover, the composite Z-score in [2] is 0.404 (inactive). Further, the figures for the z-score in [17] and in [20] were 0.414 and -0.857 (inactive), respectively.

Regarding `CC(C)Cc1ccc(CN2CC[C@@H](NC(=O)c3ccccc3)C2)cc1`, the composite z-score in [1] is 0.767; in [3], -0.129; in experiment [4], -0.109; in experiment [5], -0.0412; in [6] it was -0.0414; in experiment [7], -0.0172. For the same compound, the composite z-score in [8] was -0.252; in [9] it was 0.345; in experiment [10], -0.52; in [11] it was 0.44; in experiment [12] it was -1.55; in [13], -0.144. Besides, the composite z-score in [14] is 0.411; in [15] it was -0.0213; in experiment [16] it was -0.382; in experiment [18], 0.247; in [19], 0.0191. The composite Z-score in experiment [2] is 0.196 (inactive). Besides, the figures for the z-score in experiment [17] and in [20] were 1.81 and 0.525 (inactive), respectively.

In the case of `Cc1ccc(S[C@]2(C(=O)NCc3ccccc3)CC(=O)N(Cc3ccccc3Cl)[C@@H]2c2ccc(CO)cc2)cc1`, the composite z-score in [1] was -0.447; in experiment [3], -0.511; in experiment [4] it was -0.149; in experiment [5], 0.762; in experiment [6] it was 0.397; in experiment [7] it was 0.197. Moreover, the composite z-score in experiment [8] was 0.472; in experiment [9], -0.78; in experiment [10], 0.439; in experiment [11], 1.29; in [12], -0.561; in experiment [13], -0.0881. For the same compound, the composite z-score in experiment [14] is -0.919; in experiment [15], -0.181; in [16] it was -0.756; in experiment [18], -0.423; in [19], -0.3. For the same compound, the composite Z-score in experiment [2] was -0.608 (inactive). In addition, the z-score was -0.387 in experiment [17] and 0.718 (inactive) in [20].
